# Screens (PubChem)
# SARS PLpro yeast-1: inhibitors of SARS-CoV papain-like protease in yeast. S. cerevisiae expressing SARS-CoV PLpro, growth rescue. hit rate 0.19% among 330,000. Potency, µM (series often up to 32.9 µM), usual class: activators; further: nearly all actives have a fitted effect of over 55% in size
# Cycloheximide cs: counter-screen hit for Shiga toxin inhibitors, cycloheximide. cell reporter, cycloheximide protein synthesis inhibition counterscreen. max response, %. hit rate 12% among 300,000; in the data active means max response mostly above about 13%, no sharp cut-off; inactive means mostly below about 14%; further: read at 38.3 µM for the half of the compounds with a filed dose
# Shiga toxin inh: blocks Shiga toxin action in Vero cells. Vero cells, Shiga toxin protein synthesis inhibition reporter. inhibition, % at 38.7 µM. hit rate 9.2% among 290,000. AID 2315; in the data active means inhibition mostly above about 28%, no sharp cut-off; inactive means mostly below about 43%
# NS1 inh: inhibitors of influenza NS1 protein function. Potency, µM (titrated, usually from 46.1 µM). hit rate 0.4% among 270,000. AID 2326; further: actives are rising curves; nearly all actives have a fitted effect of over 50% in size
#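 A cell-based growth assay was used: compounds that relieve NS1-induced slow growth of budding yeast raise OD600. Assay medium was yeast nitrogen base with ammonium sulphate and -URA supplement, pH 6.0, with 2% galactose.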
# SARS PLpro yeast-2: Validates SARS-CoV PLpro inhibitor hits in yeast | shares compounds with SARS PLpro yeast-1 | yeast expressing SARS-CoV PLpro, growth phenotype rescue | calls only | hit rate 19% among 1,000; call rule not given here
# A number is an active result; - = inactive; ? = inconclusive; . = no result shown; + = active, no number. Hits are enriched below; roughly 12% of the tested compounds scored in any of these assays. Unless noted, the call rests on the fitted dose curve.
SMILES,SARS PLpro yeast-1,Cycloheximide cs,Shiga toxin inh,NS1 inh,SARS PLpro yeast-2
Cc1ccc(NC(=O)c2ncn(CC(=O)NCC(C)c3ccccc3)n2)cc1C (centres undefined),-,.,.,.,.
Cc1nn(-c2ccccc2)c2c1C(c1ccc(F)cc1F)C(C#N)=C(N)O2 (centres undefined),-,-,-,-,.
O=C(N/N=C/c1c(O)n(-c2ccccc2Cl)c(=O)c2ccccc12)c1cccnc1,5.62µM,-,-,.,-
CNC(=S)Nc1ccc([N+](=O)[O-])cc1C,-,-,-,-,.
Cc1ccc(NC(=O)CSc2ccc(C(N)=O)cc2[N+](=O)[O-])cc1C,-,-,-,-,.
COc1cccc(C2=Nn3c(nnc3-c3ccc(OC)cc3OC)SC2)c1,.,-,-,.,.
O=C(Nc1nc2ccccc2n1CCN1CCOCC1)c1cn(-c2ccccc2)nc1-c1ccccc1,?,-,-,-,?
COc1ccc(C2=NN(CCC(=O)NCc3ccc4c(c3)OCO4)C(=O)CC2)cc1,-,-,-,-,.
Cc1ccc(C2(C)NC(=O)N(CC(=O)NCc3cccs3)C2=O)cc1 (centres undefined),?,-,-,-,-
Cc1nn(C(=O)c2ccc([N+](=O)[O-])cc2)c(C)c1Br,-,-,-,-,.
O=C(N/N=C/c1ccc(Br)o1)c1cccnc1,-,-,-,-,.
CCCN=C(C)c1c(-c2ccccc2)[nH]n(-c2nc3ccccc3s2)c1=O,-,-,-,-,.
O=C(Nc1cccc(-c2nn[nH]n2)c1)c1csc2c1CCCC2,?,-,-,-,-
O=C(COC(=O)c1ccccc1C(=O)c1ccc(Cl)c([N+](=O)[O-])c1)NC1CCCCCC1,3.55µM,-,-,?,+
NNC(=O)/C(=N/Nc1ccccc1)S(=O)(=O)c1ccc(Cl)cc1,?,-,-,?,-
Cc1cccc(NC(=O)NCC(c2cccnc2)N2CCOCC2)c1 (centres undefined),17.8µM,-,-,-,-
O=C1c2ccccc2NC(c2ccc(-c3cccc([N+](=O)[O-])c3)o2)N1O (centres undefined),10µM,-,-,?,+
O=C(N[C@@H]1CCC(=O)N(CC[C@H](Oc2ccccc2)c2ccccc2)CC1)OCc1ccccc1,-,-,-,-,.
O=C(CSc1nc(-c2ccco2)cc(C(F)(F)F)n1)Nc1ccccc1C(F)(F)F,?,-,-,-,-
Cc1ccc(C(=O)CSc2ccc(-c3ccccc3)nn2)cc1,-,-,-,-,.
COc1ccc(C(C)NC(=O)c2ccccc2Cl)cc1OC (centres undefined),11.2µM,-,-,-,+
Cc1sc(NC(=O)c2ccccc2)c(C(=O)NC(C)C)c1C,?,-,-,-,-
CCCNC(=S)NCc1ccc(Cl)cc1,?,-,-,-,-
C=CCNC(=S)Nc1ccc(C)cc1[N+](=O)[O-],-,-,-,-,.
O=C(Nc1cc(-c2ccccc2)sc1C(=O)O)c1cccc(F)c1,-,-,-,-,.
SMILES,SARS PLpro yeast-1,Cycloheximide cs,Shiga toxin inh,NS1 inh,SARS PLpro yeast-2
O=C(N/N=C/c1ccc(OC(F)F)cc1OC(F)F)c1ccc(Br)cc1,.,-,-,-,-
COc1cc(NC(=O)CCc2c(C)noc2C)c(Cl)cc1C(=O)O,-,.,.,.,.
O=C(Cc1cccs1)NCc1cccs1,-,-,-,-,.
C/C(CC(=O)NC1CCCCCC1)=N\NC(=O)c1cnccn1,3.55µM,25.6,45.7,-,-
COC(=O)CSc1nnc(C)c(=O)[nH]1,?,-,-,-,.
O=C(c1ccc(NC(=S)NCc2ccco2)cc1)N1CCCCC1,?,-,-,.,-
Cc1ccc(C(=O)N(Cc2ccccc2)C(C)(C)C)cc1C,-,-,-,-,.
C=CCSc1nnc(C)n1-c1ccc(Cl)cc1,-,-,-,-,.
CCC(=O)Nc1cc(=O)[nH]c2nc(-c3ccc(Cl)cc3)nn12,-,-,-,-,.
O=C(N/N=C/c1sc(N2CCOCC2)nc1-c1ccccc1)c1ccccc1Cl,-,-,-,-,.
CC(C)NC(=O)CN1C(=O)NC(CCc2ccccc2)C1=O (centres undefined),3.55µM,-,-,-,-
COc1cccc(CNC(=O)CCCn2c(=S)[nH]c3cc4c(cc3c2=O)OCO4)c1,-,-,-,-,.
COC(=O)C(c1ccccc1Cl)N1CCc2sccc2C1 (centres undefined),.,-,-,.,.
Cc1c(C(=O)OCC2CCCO2)[nH]c2c1C(=O)CC(c1ccco1)C2 (centres undefined),?,-,-,-,-
Cc1cc(C)nc(Nc2ccc(C(=O)O)cc2)n1,-,-,-,-,.
CC(C)[C@H](NC(=O)N1CC(=O)Nc2ccccc21)C(=O)N[C@H](Cc1c[nH]c2ccccc12)C(=O)O,-,-,-,-,.
CCOc1ccc(CNC(=S)NCc2ccc(OCC)cc2)cc1,12.6µM,11.4,-,-,+
CCC1(CC)C(=O)N(C)C(=O)NC1=Nc1ccc(OC)cc1,1.78µM,-,-,-,-
O=C(O)c1cccc(NC(=S)N/N=C/c2ccccn2)c1,5.01µM,50.7,131.1,.,+
O=C(Nc1ccc(C(=O)N2CCC(N3CCOCC3)CC2)cc1)c1ccc(Br)o1,-,.,.,.,.
CCOC(=O)C1CCN(C(=O)CN(c2cc(Cl)ccc2OC)S(=O)(=O)c2ccccc2)CC1,?,-,-,-,-
Cc1cc(N2CCOCC2)ccc1/C=C1\NC(=O)N(CC(=O)Nc2ccccc2C)C1=O,-,-,-,-,.
Cc1c(/C=N\NC(=O)C2COc3ccc(C(C)(C)C)cc3O2)c2ccccc2n1C (centres undefined),-,-,-,-,.
CN(C)C(=S)SCC(=O)Nc1cccc(C(F)(F)F)c1,-,-,-,-,.
COC(=O)c1ccccc1NC(=O)c1cc(-c2ccco2)on1,-,-,-,-,.
SMILES,SARS PLpro yeast-1,Cycloheximide cs,Shiga toxin inh,NS1 inh,SARS PLpro yeast-2
CC(=O)C(Sc1nn(C)c(=S)s1)C(=O)Nc1ccccc1 (centres undefined),?,51.2,113.5,-,-
CCNC(=O)CN(c1ccccc1)S(=O)(=O)c1ccc(Cl)cc1,?,-,-,-,?
Cc1cccc(-n2c(O)c(/C=N/NC(=O)c3ccccc3Cl)c3ccccc3c2=O)n1,14.1µM,-,-,?,-
Cc1nc(N/N=C\c2ccc3c(c2)OCO3)sc1C,7.08µM,28.8,.,-,+
Cc1noc(C(=O)N2CC3(C)CC2CC(C)(C)C3)c1Cl (centres undefined),4.47µM,-,-,?,-
O=C(N/N=C/c1ccccn1)c1ccc(Br)cc1,?,66.9,121.9,-,?
O=C1C=C(NCc2ccccc2)CCC1,-,-,-,-,.
COc1ccc(NC(=O)C2=Cc3ccccc3OC2)cc1,-,-,-,.,.
O=C(Nc1ccc(NC(=O)c2ccco2)cc1)c1ccc2c(c1)OCO2,?,-,-,-,+
COc1ccc(OC)c(/C=N/NC(=O)CCc2ccc(O)c(O)c2)c1,-,-,-,-,.
CC(Sc1ccccc1F)C(=O)Nc1ccc2c(c1)OCCO2 (centres undefined),-,.,.,.,.
